Reference: PubChem BioAssay AID1159580 (chemical genetic matrix, 2015)
Values joined by “and” are separate entries in the source; they are usually repeats but may differ in a detail not shown here. Equal entries are not always repeated. Screen size: about 5,500 compounds; about 2,000 (36%) were called active. About 18% were inconclusive and are not listed. Rule as the data show it: active = normalized growth mostly below about 0.91 (no sharp cut-off); inconclusive = no clear call, values can overlap the other calls; inactive = mostly above about 0.92. The list shows a part of the results.

Experiment: chemical genetic growth profiling, strain panel (AID 1159580);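 also: tested at 20 µM; growth read once vehicle control cultures reached saturation at 30 °C; 1 = growth at the plate median or of vehicle wells; lower values mean less growth of the strain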
Conditions: S. cerevisiae deletion strains, growth OD

Nc1ccc(C(=O)Oc2ccccc2)c(O)c1
normalized growth (locus YAL021C, strain ccr4, stronger effect = lower value): 0.967 (inactive)
normalized growth (locus YAL026C, strain drs2, stronger effect = lower value): 0.915 (inactive)
normalized growth (locus YAL030W, strain snc1, stronger effect = lower value): 0.935 (inactive)
normalized growth (locus YBL061C, strain skt5, stronger effect = lower value): 0.932 (inactive)
normalized growth (locus YBR009C, strain hhf1, stronger effect = lower value): 0.934 (inactive)
normalized growth (locus YBR021W, strain FUR4, stronger effect = lower value): 0.981 (inactive)
normalized growth (locus YBR023C, strain chs3, stronger effect = lower value): 0.925 (inactive)
normalized growth (locus YBR171W, strain sec66, stronger effect = lower value): 0.937 (inactive)
normalized growth (locus YBR229C, strain ROT2, stronger effect = lower value): 0.948 (inactive)
normalized growth (locus YBR231C, strain swc5, stronger effect = lower value): 0.954 (inactive)
normalized growth (locus YBR279W, strain paf1, stronger effect = lower value): 0.957 (inactive)
normalized growth (locus YCL011C, strain gbp2, stronger effect = lower value): 0.929 (inactive)
normalized growth (locus YCL016C, strain dcc1, stronger effect = lower value): 0.942 (inactive)
normalized growth (locus YCL029C, strain bik1, stronger effect = lower value): 0.883 (active)
normalized growth (locus YCL061C, strain MRC1, stronger effect = lower value): 0.951 (inactive)
normalized growth (locus YCL069W, strain vba3, stronger effect = lower value): 0.95 (inactive)
normalized growth (locus YCR088W, strain abp1, stronger effect = lower value): 0.921 (active)
normalized growth (locus YDL005C, strain med2, stronger effect = lower value): 0.971 (inactive)
normalized growth (locus YDL035C, strain GPR1, stronger effect = lower value): 0.867 (inactive)
normalized growth (locus YDL040C, strain nat1, stronger effect = lower value): 0.938 (inactive)
normalized growth (locus YDL074C, strain BRE1, stronger effect = lower value): 0.67 (active)
normalized growth (locus YDL101C, strain DUN1, stronger effect = lower value): 0.906 (inactive)
normalized growth (locus YDL134C, strain PPH21, stronger effect = lower value): 0.837 (active)
normalized growth (locus YDL185W, strain tfp1, stronger effect = lower value): 0.966 (inactive)
normalized growth (locus YDL192W, strain arf1, stronger effect = lower value): 0.807 (active)
normalized growth (locus YDR001C, strain nth1, stronger effect = lower value): 0.936 (inactive)
normalized growth (locus YDR069C, strain doa4, stronger effect = lower value): 0.948 (inactive)
normalized growth (locus YDR101C, strain arx1, stronger effect = lower value): 0.864 (active)
normalized growth (locus YDR137W, strain rgp1, stronger effect = lower value): 0.545 (active)
normalized growth (locus YDR150W, strain NUM1, stronger effect = lower value): 0.957 (inactive)
normalized growth (locus YDR159W, strain sac3, stronger effect = lower value): 0.862 (active)
normalized growth (locus YDR162C, strain NBP2, stronger effect = lower value): 0.567 (active)
normalized growth (locus YDR195W, strain ref2): 1.04 (inactive)
normalized growth (locus YDR297W, strain sur2, stronger effect = lower value): 0.932 (inactive)
normalized growth (locus YDR318W, strain mcm21, stronger effect = lower value): 0.765 (active)
normalized growth (locus YDR334W, strain swr1, stronger effect = lower value): 0.944 (inactive)
normalized growth (locus YDR335W, strain msn5, stronger effect = lower value): 0.941 (inactive)
normalized growth (locus YDR388W, stronger effect = lower value): 0.884 (active)
normalized growth (locus YDR392W, strain spt3, stronger effect = lower value): 0.81 (inactive)
normalized growth (locus YDR502C, strain sam2, stronger effect = lower value): 0.767 (active)
normalized growth (locus YEL003W, strain gim4, stronger effect = lower value): 0.933 (inactive)
normalized growth (locus YEL037C, strain rad23, stronger effect = lower value): 0.946 (inactive)
normalized growth (locus YEL061C, strain CIN8 (second series), stronger effect = lower value): 0.916 (inactive)
normalized growth (locus YEL061C, strain CIN8, stronger effect = lower value): 0.938 (inactive)
normalized growth (locus YER015W, strain faa2, stronger effect = lower value): 0.944 (inactive)
normalized growth (locus YER016W, strain bim1, stronger effect = lower value): 0.941 (inactive)
normalized growth (locus YER110C, stronger effect = lower value): 0.86 (active)
normalized growth (locus YER111C, strain swi4, stronger effect = lower value): 0.938 (inactive)
normalized growth (locus YER155C, strain BEM2 (second series), stronger effect = lower value): 0.533 (active)
normalized growth (locus YER155C, strain BEM2, stronger effect = lower value): 0.947 (inactive)
normalized growth (locus YER167W, strain BCK2, stronger effect = lower value): 0.759 (active)
normalized growth (locus YFR010W, strain ubp6, stronger effect = lower value): 0.95 (inactive)
normalized growth (locus YGL078C, strain dbp3, stronger effect = lower value): 0.893 (active)
normalized growth (locus YGL086W, strain mad1, stronger effect = lower value): 0.801 (active)
normalized growth (locus YGL167C, strain pmr1, stronger effect = lower value): 0.942 (inactive)
normalized growth (locus YGL173C, strain kem1, stronger effect = lower value): 0.899 (active)
normalized growth (locus YGL227W, strain vid30, stronger effect = lower value): 0.927 (inactive)
normalized growth (locus YGL240W, strain doc1, stronger effect = lower value): 0.864 (active)
normalized growth (locus YGL248W, strain PDE1, stronger effect = lower value): 0.864 (active)
normalized growth (locus YGL253W, strain hxk2, stronger effect = lower value): 0.967 (inactive)
normalized growth (locus YGR135W, strain pre9, stronger effect = lower value): 0.676 (active)
normalized growth (locus YGR252W, strain gcn5, stronger effect = lower value): 0.589 (active)
normalized growth (locus YHR013C, strain ard1, stronger effect = lower value): 0.907 (inactive)
normalized growth (locus YHR027C, strain rpn1, stronger effect = lower value): 0.945 (inactive)
normalized growth (locus YHR030C, strain SLT2, stronger effect = lower value): 0.9 (active) and 0.937 (inactive)
normalized growth (locus YHR079C, strain IRE1 (second series), stronger effect = lower value): 0.864 (active)
normalized growth (locus YHR079C, strain IRE1, stronger effect = lower value): 0.929 (inactive)
normalized growth (locus YHR094C, strain hxt1, stronger effect = lower value): 0.926 (inactive)
normalized growth (locus YHR129C, strain ARP1, stronger effect = lower value): 0.88 (active)
normalized growth (locus YHR142W, strain chs7, stronger effect = lower value): 0.894 (inactive)
normalized growth (locus YHR200W, strain rpn10, stronger effect = lower value): 0.913 (active)
normalized growth (locus YIL066C, strain RNR3, stronger effect = lower value): 0.741 (active)
normalized growth (locus YIL073C, strain SPO22, stronger effect = lower value): 0.764 (inactive)
normalized growth (locus YIL125W, strain kgd1, stronger effect = lower value): 0.922 (active)
normalized growth (locus YIR030C, strain dcg1, stronger effect = lower value): 0.867 (active)
normalized growth (locus YJL092W, strain hpr5, stronger effect = lower value): 0.943 (inactive)
normalized growth (locus YJL095W, strain BCK1 (second series), stronger effect = lower value): 0.936 (inactive)
normalized growth (locus YJL095W, strain BCK1, stronger effect = lower value): 0.651 (active) and 0.94 (inactive)
normalized growth (locus YJL115W, strain asf1, stronger effect = lower value): 0.936 (inactive)
normalized growth (locus YJL129C, strain trk1, stronger effect = lower value): 0.892 (inactive)
normalized growth (locus YJL134W, strain LCB3, stronger effect = lower value): 0.955 (inactive)
normalized growth (locus YJL154C, strain vps35, stronger effect = lower value): 0.941 (inactive)
normalized growth (locus YJL164C, strain tpk1, stronger effect = lower value): 0.919 (inactive)
normalized growth (locus YJL166W, strain qcr8, stronger effect = lower value): 0.935 (inactive)
normalized growth (locus YJL168C, strain set2, stronger effect = lower value): 0.921 (active)
normalized growth (locus YJL187C, strain SWE1 (second series), stronger effect = lower value): 0.876 (inactive)
normalized growth (locus YJL187C, strain SWE1, stronger effect = lower value): 0.944 (inactive)
